From PubChem BioAssay AID1159580 (chemical genetic matrix, 2015)
Several values for one entry are separate records, joined by “and”; a condition that tells them apart may be missing. Equal entries are not always repeated. Hit rate of the full screen: of about 5,500 compounds, about 2,000 (36%) were called active. Another 18% or so got no clear call; they are omitted. Rule as the data show it: active = normalized growth mostly below about 0.91 (no sharp cut-off); inconclusive = no clear call, values can overlap the other calls; inactive = mostly above about 0.92. The list shows a part of the results.

Experiment: chemical genetic growth profiling, strain panel (AID 1159580);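 also: tested at 20 µM; growth read once vehicle control cultures reached saturation at 30 °C; 1 = growth at the plate median or of vehicle wells; lower values mean less growth of the strain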
Conditions: S. cerevisiae deletion strains, growth OD

Measured: normalized growth

C1CCN2C[C@@H]3C[C@H](CN4CCCC[C@@H]34)[C@H]2C1
inactive: locus YAL013W, strain DEP1, hits give low values 1.04 | locus YAL021C, strain ccr4, hits give low values 0.995 | locus YAL026C, strain drs2, hits give low values 1.02 | locus YAL030W, strain snc1, hits give low values 1.01 | locus YBL061C, strain skt5, hits give low values 0.999 | locus YBR009C, strain hhf1, hits give low values 1 | locus YBR021W, strain FUR4, hits give low values 1.02 | locus YBR023C, strain chs3, hits give low values 1.01 | locus YBR171W, strain sec66, hits give low values 1.01 | locus YBR229C, strain ROT2, hits give low values 0.999 | locus YBR231C, strain swc5, hits give low values 1.03 | locus YBR279W, strain paf1, hits give low values 1.01 | locus YCL011C, strain gbp2, hits give low values 1 | locus YCL016C, strain dcc1, hits give low values 0.991 | locus YCL029C, strain bik1, hits give low values 0.995 | locus YCL061C, strain MRC1, hits give low values 1.01 | locus YCL069W, strain vba3, hits give low values 1.01 | locus YCR088W, strain abp1, hits give low values 1.01 | locus YDL005C, strain med2, hits give low values 1.02 | locus YDL035C, strain GPR1, hits give low values 1.02 | locus YDL040C, strain nat1, hits give low values 1 | locus YDL074C, strain BRE1, hits give low values 1.01 | locus YDL101C, strain DUN1, hits give low values 1.01 | locus YDL134C, strain PPH21, hits give low values 1 | locus YDL185W, strain tfp1, hits give low values 1 | locus YDL192W, strain arf1, hits give low values 1.01 | locus YDR001C, strain nth1, hits give low values 1.01 | locus YDR069C, strain doa4, hits give low values 1.01 | locus YDR101C, strain arx1, hits give low values 1 | locus YDR137W, strain rgp1, hits give low values 1.01 | locus YDR150W, strain NUM1, hits give low values 1.01 | locus YDR159W, strain sac3, hits give low values 1.05 | locus YDR162C, strain NBP2, hits give low values 1.01 | locus YDR195W, strain ref2 0.996 | locus YDR297W, strain sur2, hits give low values 1.03 | locus YDR318W, strain mcm21, hits give low values 1.01 | locus YDR334W, strain swr1, hits give low values 1.01 | locus YDR335W, strain msn5, hits give low values 1.01 | locus YDR388W, hits give low values 0.994 | locus YDR392W, strain spt3, hits give low values 1.02 | locus YDR502C, strain sam2, hits give low values 1.01 | locus YEL003W, strain gim4, hits give low values 1.01 | locus YEL037C, strain rad23, hits give low values 0.994 | locus YEL061C, strain CIN8 (second series), hits give low values 1.01 | locus YEL061C, strain CIN8, hits give low values 1 | locus YER015W, strain faa2, hits give low values 1 | locus YER016W, strain bim1, hits give low values 1 | locus YER110C, hits give low values 0.999 | locus YER111C, strain swi4, hits give low values 0.993 | locus YER155C, strain BEM2 (second series), hits give low values 1.04 | locus YER155C, strain BEM2, hits give low values 1.01 | locus YER167W, strain BCK2, hits give low values 1.03 | locus YFR010W, strain ubp6, hits give low values 1.02 | locus YGL078C, strain dbp3, hits give low values 1 | locus YGL086W, strain mad1, hits give low values 1.01 | locus YGL167C, strain pmr1, hits give low values 1 | locus YGL173C, strain kem1, hits give low values 1.02 | locus YGL227W, strain vid30, hits give low values 1.01 | locus YGL240W, strain doc1, hits give low values 1.04 | locus YGL248W, strain PDE1, hits give low values 1 | locus YGL253W, strain hxk2, hits give low values 1 | locus YGR135W, strain pre9, hits give low values 0.996 | locus YGR252W, strain gcn5, hits give low values 1.02 | locus YHR013C, strain ard1, hits give low values 1.01 | locus YHR027C, strain rpn1, hits give low values 1.01 | locus YHR030C, strain SLT2, hits give low values 1.01 and 1.07 | locus YHR079C, strain IRE1 (second series), hits give low values 1 | locus YHR079C, strain IRE1, hits give low values 1.03 | locus YHR094C, strain hxt1, hits give low values 0.995 | locus YHR129C, strain ARP1, hits give low values 1.01 | locus YHR142W, strain chs7, hits give low values 1 | locus YHR200W, strain rpn10, hits give low values 1 | locus YIL066C, strain RNR3, hits give low values 1.03 | locus YIL073C, strain SPO22, hits give low values 1.02 | locus YIL125W, strain kgd1, hits give low values 1 | locus YIR030C, strain dcg1, hits give low values 1 | locus YJL092W, strain hpr5, hits give low values 1 | locus YJL095W, strain BCK1 (second series), hits give low values 1.01 | locus YJL095W, strain BCK1, hits give low values 1.02 and 1.04 | locus YJL115W, strain asf1, hits give low values 0.993 | locus YJL129C, strain trk1, hits give low values 1 | locus YJL134W, strain LCB3, hits give low values 1.01 | locus YJL154C, strain vps35, hits give low values 1 | locus YJL164C, strain tpk1, hits give low values 0.997 | locus YJL166W, strain qcr8, hits give low values 1.01 | locus YJL168C, strain set2, hits give low values 1 | locus YJL187C, strain SWE1 (second series), hits give low values 1.01 | locus YJL187C, strain SWE1, hits give low values 0.991 | locus YJR043C, strain POL32, hits give low values 1.01
